Results reported in the supplement of paper PMC6555819.

Experiments:
Test in all cases: PBM binding z-score (relative to random genomic background probes); higher = stronger binding; sequences stand for … in GC…GCGATTGACAGCGTAGAATGAAGG
[1] = tested on: FXR:RXRa (NR concentration 270 nM, RXRa partner concentration 90 nM)
In short: (§1)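 For binding z-scores, the reference was random background probes on custom Agilent 4×180K protein-binding microarrays. These arrays were incubated 1 h with ligand-free nuclear receptor dimers in PBS pH 7.4, 2% milk, 0.02% Triton X-100, 1 mM DTT, 0.2 mg/mL BSA and 0.4 mg/ml salmon testes DNA. Fluorescence was scanned after antibody detection of each partner (one per run) and regression-normalized.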

[2] = tested on: LXRa:RXRa (NR concentration 270 nM, RXRa partner concentration 90 nM)
In short: as §1

[3] = tested on: LXRa homodimer (NR concentration 270 nM)
In short: as §1

[4] = tested on: LXRb:RXRa (NR concentration 270 nM, RXRa partner concentration 90 nM)
In short: as §1

[5] = tested on: LXRb homodimer (NR concentration 270 nM)
In short: as §1

[6] = tested on: PPARa:RXRa (NR concentration 270 nM, RXRa partner concentration 90 nM)
In short: as §1

[7] = tested on: PPARg:RXRa (NR concentration 180 nM, RXRa partner concentration 90 nM)
In short: as §1

[8] = tested on: PPARg:RXRa 270nM:90nM, anti-RXR (NR concentration 270 nM, RXRa partner concentration 90 nM)
In short: as §1

[9] = tested on: PPARg:RXRa 30nM:10nM, anti-RXR (NR concentration 30 nM, RXRa partner concentration 10 nM)
In short: as §1

[10] = tested on: PPARg:RXRa 90nM:30nM, anti-RXR (NR concentration 90 nM, RXRa partner concentration 30 nM)
In short: as §1

Sequence	PBM binding z-score [1]	PBM binding z-score [2]	PBM binding z-score [3]	PBM binding z-score [4]	PBM binding z-score [5]	PBM binding z-score [6]	PBM binding z-score [7]	PBM binding z-score [8]	PBM binding z-score [9]	PBM binding z-score [10]
CTCGAAAGGTCGGTTGATGTGAGTATACGGATAA	1.88	1.52	-0.145	1.45	0.455	2.31	0.418	0.917	0.204	0.223
CGAACTAGGTCAGAACGGGACAGTGAAGGATGAT	0.777	0.488	-0.316	0.113	-0.487	3.16	5.01	4.15	1.79	3.38
AGAATGAGGTTACCAAAGATCAGGAAAACGCTTG	1.7	6.01	-0.322	3.66	-0.00832	3.51	2.7	2.54	0.962	2.01
CAAACTAGGTTAAAGGTCAAAGTCGAGCCAACCA	6.87	6.3	5.27	6	2.67	7.07	13.2	11	14.1	13.4
TCTATTAGTAGATTAGGGCAACCGAAACAGCGGA	0.325	0.084	-0.337	0.176	0.298	0.659	0.254	1.64	3.45	2.5
TCTAGTCGGTCACGGAGGTCACACACGACGGGTA	4.64	4.8	4.58	3.54	0.882	4.58	5.07	4.97	3.86	4.54
ATCGAAAGGTCGAGGTGAGTTTAGAGAAAGGGAA	4.34	3.68	-0.00415	2.76	0.473	4.5	3.03	3.81	1.16	2.57
CGAACTAAGTCAAGGACAGTGAATCTCCGCACGC	-0.155	-0.206	-0.211	-0.441	-0.793	-0.228	0.372	-0.132	-0.287	-0.694
TCGAGTAGATTACCAATGGGGCATTCAGCTTTCT	-0.309	-0.307	-0.306	0.0449	-0.399	-0.126	-0.221	-0.0351	0.935	0.435
GCTCGGATGACAAGGTCAGAGCTTTGTCCGTAGA	0.982	1.15	-0.396	0.805	-1.32	1.93	0.116	0.444	-0.707	-0.161
GGAACGAGGGCCTTCGAGTTGATAGCATGGCGAT	-0.344	-0.805	-0.648	-0.91	-1.22	-0.579	0.209	-0.359	-0.539	-0.758
AGAATGAGGTTATACGTAGATCAGTGAAGAAAGT	1.96	1.82	0.00702	1.51	0.326	2.96	1.92	2.13	0.914	1.38
TTACCAAGTTGAAGGTCGTTGATCCCTCTGTAGA	2.26	2.28	0.241	1.56	-0.05	1.59	0.598	2.48	1.36	2.27
TGACCAAGGTGAGCTGAGGTCGTTGATCCAACTC	0.866	1.01	-0.752	0.289	-1.36	1.62	0.26	0.767	-0.66	0.279
CCTATTAGTTAACCATAAGGGCAACCGAAGCTCG	0.323	0.341	0.429	0.249	0.486	0.386	0.374	0.215	0.166	0.0193
CCAGACAGGTGAGAAGGTAACTCACCCTCGATTA	-0.00684	0.259	-0.0683	0.491	-0.394	1.09	0.731	0.509	-0.0353	-0.0765
ACTTACGGGTCAACAAGGTTATAGCACGCGTATA	6.88	4.7	0.809	4.4	1.05	6.09	5.69	5.32	2.2	4.02
CGAACTAGGTCAGAACATGACAGTGAAGGATGAT	0.703	0.762	-0.0558	0.426	-0.161	3.07	5.35	4.49	2.05	3.4
CCGACTGGGGCAGAAAGGTTTCCATACCATCCGG	-0.743	-0.804	-0.629	-1.01	-1.31	-0.642	0.629	0.229	-0.72	-0.258

Sequence	PBM binding z-score [1]	PBM binding z-score [2]	PBM binding z-score [3]	PBM binding z-score [4]	PBM binding z-score [5]	PBM binding z-score [6]	PBM binding z-score [7]	PBM binding z-score [8]	PBM binding z-score [9]	PBM binding z-score [10]
TTACCAAGGTGAAGGTCGGTGATCCCTCTGTAGA	0.881	0.952	-0.494	0.467	-0.916	2.14	2.65	3.05	1.65	2.96
TCTAGTTGGGCACGGAGGTCACACACGACGGGTA	2.68	2.91	1.6	2.66	0.446	3.52	2.82	3.41	2.73	2.96
AATACAGGGTCACTACGCCAGAGTAGGTACGAAT	6.43	4.99	1.13	4.16	1.17	5.41	6.19	5.01	2.58	3.89
ATCGAAAGGTCGAAGTTGAGTATACCCACCCGAA	4.36	3.82	0.667	3.19	1.03	4.79	3.29	3.96	1.49	3.12
TCATATAGGTAATACAGGTGAAGGTCGGCATCTA	1.22	1.34	0.87	1.02	0.522	2.28	1.83	3.03	4.02	3.78
CTTCCAAGGTCAAGGTCAGTGAAAGAGACTCGAA	7.44	6.06	1.86	4.85	1.61	6.31	6.43	6.37	3.11	5.13
CCAGACAGGTGAAAGGTACCTCAGTCTGGTACGC	-0.0455	0.27	-0.338	0.286	-0.978	2.28	3.4	4.94	2.26	4.17
TCTTGTAGCTCAAAGGTTAAGAAAGCCGAAGCCT	0.766	1.08	-0.349	1.32	-0.747	3.36	4.77	6.09	4.64	6.1
GCTAGCAGGCCATTTGGGCCACTCAATGACGGGC	-0.514	-0.935	-0.951	-1.27	-1.17	-0.573	0.102	-0.789	-0.989	-1.19
CAGCCTAGGTCAGGGCCAGTCTAGGAGGAACGTT	1.43	0.988	-0.566	0.24	-1.33	2	0.484	0.9	-0.591	0.125
ATCTCTAGGTAAGACTCCGTTCAGTGAAGAACGC	0.49	0.425	0.698	0.0873	0.894	-0.00199	0.087	0.169	0.111	0.441
CCTACTGGGCCAAGGCCATTGATCAGTCAAAGCA	-0.412	-0.51	-0.664	-0.606	-0.891	-0.0978	0.449	0.724	-0.7	-0.174
GCTAGCACGCCATTTGGGTCACTCAATGACGGGC	-0.103	-0.15	-0.585	-0.179	-1.07	1.13	0.747	0.379	-0.294	0.152
AGAACGAGGGCAGGCTGAGTTGATAGCAGAGTAG	-0.312	-0.562	-0.661	-0.676	-1.05	0.187	0.64	0.432	-0.189	-0.155
AGAAAGAGGTTATACGTAGATCAGGGAAGAAAGT	3.01	2.51	0.203	2.19	0.538	3.37	1.84	1.7	0.807	1.23
AGAATGAGGTTATTAAGATCAGGGATTTGCGGTC	1.64	1.59	0.335	1.29	0.376	2.39	1.5	1.92	0.623	1.21
TCTATTAGATGAAGGGCAACCGACGAGTCCGTTT	0.734	0.81	-0.159	0.733	0.205	0.841	0.575	2.01	3.7	2.93
CGAACTAGGTCAAAGGTCAAAGTCGAGCCAACCA	8.28	7.41	5.37	7.03	2.53	7.47	14.1	11.4	14.7	14
TAGCCTAGGTCATGCTGGCCAGTATAGTGTCGGC	3.83	3.03	0.0898	1.88	-0.303	3.25	1.99	2.15	0.0868	1.11
